Laboratory results: the supplement of paper PMC6555819

Tests used:
Assay in all cases: PBM binding z-score (relative to random genomic background probes); higher = stronger binding; sequences stand for … in GC…GCGATTGACAGCGTAGAATGAAGG
[1] = test system: FXR:RXRa (NR concentration 270 nM, RXRa partner concentration 90 nM)
Procedure, shortened: (§1)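 Binding z-scores take random background probes as their reference. They come from custom Agilent 4×180K protein-binding microarrays incubated 1 h with ligand-free nuclear receptor dimers, with antibodies against each partner (one per run) detecting binding. Scanned fluorescence was regression-normalized.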

[2] = test system: LXRa:RXRa (NR concentration 270 nM, RXRa partner concentration 90 nM)
Procedure, shortened: as §1

[3] = test system: LXRa homodimer (NR concentration 270 nM)
Procedure, shortened: as §1

[4] = test system: LXRb:RXRa (NR concentration 270 nM, RXRa partner concentration 90 nM)
Procedure, shortened: as §1

[5] = test system: LXRb homodimer (NR concentration 270 nM)
Procedure, shortened: as §1

[6] = test system: PPARa:RXRa (NR concentration 270 nM, RXRa partner concentration 90 nM)
Procedure, shortened: as §1

[7] = test system: PPARg:RXRa (NR concentration 180 nM, RXRa partner concentration 90 nM)
Procedure, shortened: as §1

[8] = test system: PPARg:RXRa 270nM:90nM, anti-RXR (NR concentration 270 nM, RXRa partner concentration 90 nM)
Procedure, shortened: as §1

[9] = test system: PPARg:RXRa 30nM:10nM, anti-RXR (NR concentration 30 nM, RXRa partner concentration 10 nM)
Procedure, shortened: as §1

[10] = test system: PPARg:RXRa 90nM:30nM, anti-RXR (NR concentration 90 nM, RXRa partner concentration 30 nM)
Procedure, shortened: as §1

[11] = test system: PPARg:RXRa DBDmut IVT, anti-RXR (DBD mutation: RXRa K156A/R161A, NR concentration 270 nM, RXRa partner concentration 90 nM)
Procedure, shortened: as §1

[12] = test system: PPARg:RXRa IVT, anti-PPARg (NR concentration 270 nM, RXRa partner concentration 90 nM)
Procedure, shortened: as §1

[13] = test system: PPARg DBDmut:RXRa IVT, anti-PPARg (DBD mutation: PPARg1 K132A/R137A, NR concentration 270 nM, RXRa partner concentration 90 nM)
Procedure, shortened: as §1

[14] = test system: PPARg DBDmut IVT, anti-PPARg (DBD mutation: PPARg1 K132A/R137A, NR concentration 270 nM)
Procedure, shortened: as §1

[15] = test system: PPARg homodimer (NR concentration 180 nM)
Procedure, shortened: as §1

[16] = test system: PXR:RXRa (NR concentration 270 nM, RXRa partner concentration 90 nM)
Procedure, shortened: as §1

[17] = test system: PXR homodimer (NR concentration 270 nM)
Procedure, shortened: as §1

[18] = test system: RARa:RXR (NR concentration 270 nM, RXRa partner concentration 90 nM)
Procedure, shortened: as §1

[19] = test system: RARa homodimer (NR concentration 270 nM)
Procedure, shortened: as §1

[20] = test system: RARb:RXRa (NR concentration 270 nM, RXRa partner concentration 90 nM)
Procedure, shortened: as §1

Sequence | PBM binding z-score [1] | PBM binding z-score [2] | PBM binding z-score [3] | PBM binding z-score [4] | PBM binding z-score [5] | PBM binding z-score [6] | PBM binding z-score [7] | PBM binding z-score [8] | PBM binding z-score [9] | PBM binding z-score [10] | PBM binding z-score [11] | PBM binding z-score [12] | PBM binding z-score [13] | PBM binding z-score [14] | PBM binding z-score [15] | PBM binding z-score [16] | PBM binding z-score [17] | PBM binding z-score [18] | PBM binding z-score [19] | PBM binding z-score [20]
ACTCGGACGACAAAGGTCAGAGCTACGCCAGTGA | 3.61 | 4.04 | 1.27 | 3.23 | 0.325 | 4.37 | 4.45 | 5.09 | 2.65 | 4.51 | 0.324 | 2.18 | 0.163 | -0.0873 | 2.37 | 3.4 | -0.377 | 4.48 | 0.552 | 4.17
TTACCAAGGTGAAAGTTCGTTGATGCACGCCTTG | 1.93 | 1.83 | 0.114 | 1.35 | -0.561 | 4.14 | 6.03 | 6.53 | 4.84 | 6.63 | 1.85 | 4.23 | 0.268 | 0.287 | 0.78 | 2.73 | 1.54 | 2.73 | 0.264 | 2.24
CGAACTAGGTCAGAACAGGACAGGGAAGGATGAT | 1.5 | 1.01 | 0.0984 | 0.515 | -0.138 | 3.4 | 5.45 | 4.61 | 1.99 | 3.65 | 7.1 | 7.39 | 2 | 3.12 | 1.1 | 0.778 | 0.31 | 2.03 | 0.307 | 3.02
CCTTACGGGTCAAGGGTATAGCACGGGTGGTACG | 5.14 | 3.24 | -0.107 | 2.59 | -0.218 | 5.12 | 5.03 | 5.23 | 2.3 | 4.37 | 1.83 | 3.8 | 0.361 | -0.594 | 3.73 | 2.9 | -0.229 | 4.27 | 0.518 | 3.98
GCTTACGGGTCAAAGGATATAGCATGAATAGAAT | 5.93 | 3.75 | -0.261 | 3.44 | 0.261 | 5.37 | 5.87 | 5.9 | 3.29 | 5.26 | 4.24 | 4.01 | 1.25 | 1.03 | 1.09 | 3.09 | -0.166 | 3.94 | 0.713 | 3.54
GCTTGTAGATCAAGGTTAAGACAGACTAAGCTAA | 0.188 | 0.807 | -0.318 | 0.486 | -0.279 | 1.61 | 1.25 | 2.16 | 0.803 | 1.8 | 1.75 | 1.34 | 0.667 | -0.149 | 0.0438 | 0.721 | -0.263 | 0.922 | -0.104 | 0.893
CCTAGCATGCCAGGGTCACTCAAGCATTTCGCTT | 2.11 | 1.85 | -0.459 | 2.23 | -0.94 | 3.15 | 0.542 | 1.23 | -0.373 | 0.276 | -0.246 | 0.391 | -0.691 | -1.32 | 0.817 | 2.61 | -0.116 | 3.17 | -0.337 | 2.35
